# Data taken from PubChem BioAssay (NCATS).
# Records with an inconclusive call do not appear. A call without a number means that no potency is given here. Calls of active or inactive are those of the source. Unless noted, calls follow the shape of the full dose curve.
# Columns and labels:
# [1] = Primary qHTS for Huh7 cytotoxicity: counterscreen for inhibitors of MERS-S pseudotyped particle cell entry (AID 1479147); details: outcome: dose series up to 57.1 µM unless noted
# [2] = Primary qHTS for Vero E6 cytotoxicity: counterscreen for inhibitors of SARS-S pseudo-typed particle cell entry (AID 1479150); details: outcome: dose series up to 57.1 µM unless noted
# [3] = Confirmatory qHTS to identify inhibitors of SARS-CoV-2 cell entry (AID 1645844); also: potency is read from the fitted curve at half-maximal effect; nearly all actives have a fitted effect of over 45% in size
# Summary of the method: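 Luminescence entry read-out after 48 h: spike-pseudotyped MLV particles (Wuhan-Hu-1, 19-aa C-terminal truncation) added to compound-pretreated (1 h) HEK293-ACE2 cells; Data were normalised to bald PP and spike PP wells.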
# [4] = Cytotoxicity counterscreen for inhibitors of SARS-CoV-2 cell entry (AID 1645845); details: outcome: dose series up to 57.1 µM unless noted; also: nearly all actives have a fitted effect of over 50% in size
# Summary of the method: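 ATP-content luminescence (ATPLite 1step, 15 min RT) read after 48 h compound exposure of Expi293F cells stably expressing human ACE2; normalized to cells-only wells and media-only wells.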
# [5] = VSVG counterscreen qHTS to identify inhibitors of SARS-CoV-2 cell entry (AID 1645847); also: nearly all actives have a fitted effect of over 65% in size; also: potency is read from the fitted curve at half-maximal effect
# Summary of the method: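 HEK293-ACE2 cells (Expi293F, human ACE2) pretreated 1 h with compound, then infected with MLV-based VSV-G pseudotyped particles for 48 h at 37 C; luciferase luminescence normalized to VSV-G PP and bald PP wells.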
# [6] = Confirmatory qHTS for VERO E6 Cytotoxicity Assay: Counterscreen for SARS-CoV-2 CPE Assay (AID 1508605); also: nearly all actives have a fitted effect of over 60% in size
# [7] = Primary qHTS to identify inhibitors of SARS-CoV-2 cell entry (AID 1645846); details: SARS-CoV-2 pseudovirus cell entry assay, luminescence; activity change, negative = inhibition: at 57.1 µM (top of the series) unless noted; also: nearly all actives have a fitted effect of over 45% in size; also: potency is read from the fitted curve at half-maximal effect
# Summary of the method: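 HEK293 cells stably expressing human ACE2, pre-treated 1 h with compound, then infected with MLV particles pseudotyped with Wuhan-Hu-1 spike (C-terminal 19-aa truncation). Luciferase luminescence after 48 h at 37 °C, normalised to spike PP and bald PP.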
# [8] = Confirmatory qHTS for activators (rescue) of SARS-CoV-2 Cytopathic Effect (CPE) (AID 1508606); also: potency is read from the fitted curve at half-maximal effect; nearly all actives have a fitted effect of over 70% in size
# [9] = Primary qHTS for inhibitors of MERS-S pseudo-typed particle cell entry (AID 1479149); details: outcome: dose series up to 57.1 µM unless noted; also: nearly all actives have a fitted effect of over 60% in size
# [10] = biological target: Glutathione peroxidase 1 (Homo sapiens) (UniProt P07203); assay: Primary qHTS Assay for Inhibitors of Recombinant Selenoprotein Glutathione Peroxidase 1 (GPX1) (AID 1845191; active = well fitted inhibition curve with a large enough effect; also: nearly all actives have a fitted effect of over 65% in size)
# Sequence of Glutathione peroxidase 1 (Homo sapiens) (P07203 whole entry, looked up): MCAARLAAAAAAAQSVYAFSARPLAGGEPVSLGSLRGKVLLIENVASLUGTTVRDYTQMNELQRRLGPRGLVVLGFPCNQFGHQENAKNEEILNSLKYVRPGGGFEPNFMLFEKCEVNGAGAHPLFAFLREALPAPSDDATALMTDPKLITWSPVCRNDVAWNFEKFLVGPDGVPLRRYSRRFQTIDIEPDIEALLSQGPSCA
# Summary of the method: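 NADPH consumption tracked by fluorescence at 340/450 nm between t=0 and t=15 min, room temperature. Final mix: 10 nM GPX1, 100 nM glutathione reductase, 1 mM GSH, 0.5 mM NADPH, 0.5 mM cumene hydroperoxide, 0.01% BSA; 30 min compound–enzyme preincubation.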
compound,measurement,setting,value
[2H]C([2H])([2H])C(O)([C@@H](C)/C=C/[C@@H](C)[C@H]1CC[C@H]2/C(=C/C=C3C[C@@H](O)C[C@H](O)C3)CCC[C@]12C)C([2H])([2H])[2H],Potency,[1],inactive
same,Potency,[2],inactive
same,Potency,[3],6.81 µM (active)
same,Potency,[4],inactive
same,Potency,[5],3.83 µM (active)
CC(CN(C)C)CN1c2ccccc2Sc2ccc(C(F)(F)F)cc21 (centres undefined),Potency,[1],inactive
same,Potency,[2],inactive
same,Potency,[6],inactive
same,Potency,[3],15.2 µM (active)
same,Potency,[4],inactive
same,Potency,[7],12.6 µM (active)
CN1CC[C@H](CN2c3ccccc3Sc3ccccc32)C1,Potency,[1],inactive
same,Potency,[2],inactive
same,Potency,[6],inactive
same,Potency,[8],11.2 µM (active)
same,Potency,[3],3.41 µM (active)
same,Potency,[4],inactive
same,Potency,[7],12.6 µM (active)
OC[C@H]1NC[C@H](O)[C@@H](O)[C@@H]1O,Potency,[1],inactive
same,Potency,[2],inactive
same,Potency,[4],inactive
O=C1[C@@H]2[C@H]3CC[C@H](C3)[C@@H]2C(=O)N1C[C@@H]1CCCC[C@H]1CN1CCN(c2nsc3ccccc23)CC1,Potency,[1],inactive
same,Potency,[2],inactive
same,Potency,[3],12.1 µM (active)
same,Potency,[4],inactive
same,Potency,[7],31.6 µM (active)
same,Potency,[5],3.04 µM (active)
CCOC(=O)N[C@@H]1CC[C@@H]2[C@@H](C1)C[C@H]1C(=O)O[C@H](C)C1[C@H]2/C=C/c1ccc(-c2cccc(F)c2)cn1 (some centres undefined),Potency,[1],inactive
same,Potency,[2],inactive
same,Potency,[6],inactive
same,Potency,[3],7.64 µM (active)
same,Potency,[4],inactive
N=C(N)c1ccc(OCCCOc2ccc(C(=N)N)cc2Br)c(Br)c1,Potency,[1],inactive
same,Potency,[2],inactive
COc1cc2[nH]c(C)c(CCN3CCN(c4ccccc4)CC3)c2cc1OC,Potency,[1],inactive
same,Potency,[2],inactive
same,Potency,[4],inactive
same,"activity change, negative = inhibition",[7],-39.8%
Cc1cnc(C(=O)N[C@H]2CCCCC/C=C\[C@H]3C[C@@]3(C(=O)NS(=O)(=O)C3CC3)NC(=O)[C@@H]3C[C@@H](Oc4nc5ccccc5c5ccccc45)CN3C2=O)cn1,Potency,[1],inactive
same,Potency,[2],inactive
same,Potency,[4],inactive
O=C(CCCN1CCC(C(=O)c2ccc(F)cc2)CC1)c1ccc(F)cc1,Potency,[1],inactive
same,Potency,[2],inactive
same,Potency,[4],inactive
CC1(C)[C@@H](O[C@H]2O[C@H](C(=O)O)[C@@H](O)[C@H](O)[C@H]2O[C@@H]2O[C@H](C(=O)O)[C@@H](O)[C@H](O)[C@H]2O)CC[C@]2(C)[C@H]3C(=O)C=C4[C@@H]5C[C@@](C)(C(=O)O)CC[C@]5(C)CC[C@@]4(C)[C@]3(C)CC[C@@H]12,Potency,[9],inactive
same,Potency,[2],inactive
same,Potency,[4],inactive
O=C(OC[C@H]1O[C@@H](OC(=O)c2cc(O)c(O)c(OC(=O)c3cc(O)c(O)c(O)c3)c2)[C@H](OC(=O)c2cc(O)c(O)c(OC(=O)c3cc(O)c(O)c(O)c3)c2)[C@@H](OC(=O)c2cc(O)c(O)c(OC(=O)c3cc(O)c(O)c(O)c3)c2)[C@@H]1OC(=O)c1cc(O)c(O)c(OC(=O)c2cc(O)c(O)c(O)c2)c1)c1cc(O)c(O)c(OC(=O)c2cc(O)c(O)c(O)c2)c1,Potency,[2],inactive
COc1ccc2c(c1)N(C[C@H](C)CN(C)C)c1ccccc1S2,Potency,[2],inactive
same,Potency,[6],inactive
same,Potency,[8],10 µM (active)
same,Potency,[4],inactive
same,Potency,[7],11.2 µM (active)
CC(C)N1CCN(c2ccc(OC[C@@H]3CO[C@@](Cn4cncn4)(c4ccc(Cl)cc4Cl)O3)cc2)CC1,Potency,[9],inactive
same,Potency,[2],inactive
same,Potency,[4],inactive
O=C(CCCN1CCC(n2c(=S)[nH]c3ccccc32)CC1)c1ccc(F)cc1,Potency,[2],inactive
CC1CCCC(O)CCCCCc2cc(O)cc(O)c2C(=O)O1 (centres undefined),Potency,[1],inactive
same,Potency,[2],inactive
same,Potency,[10],inactive
CCC1OC(=O)C(C)C(OC2CC(C)(OC)C(O)C(C)O2)C(C)C(OC2OC(C)CC(N(C)C)C2O)C(C)(O)CC(C)C2NC(COCCOC)OC(C2C)C1(C)O (centres undefined),Potency,[9],inactive
same,Potency,[2],inactive
same,Potency,[4],inactive
FC(F)(F)C(F)(F)C(F)(F)C(F)(F)C(F)(F)F,Potency,[9],inactive
CCSc1ccc2c(c1)N(CCCN1CCN(C)CC1)c1ccccc1S2,Potency,[2],inactive
COc1cc(N2CCC(N3CCN(C)CC3)CC2)ccc1Nc1ncc(Cl)c(Nc2ccccc2P(C)(C)=O)n1,Potency,[2],inactive
same,Potency,[3],4.82 µM (active)
same,Potency,[7],8.91 µM (active)
same,Potency,[5],inactive
Cc1[nH]c(/C=C2\C(=O)Nc3ccc(F)cc32)c(C)c1C(=O)NCCN1CCCC1,Potency,[2],inactive
same,Potency,[4],inactive
same,"activity change, negative = inhibition",[7],-9.79% [at 27.1 µM]
C[C@](C#N)(COc1cc(C#N)ccc1C(F)(F)F)NC(=O)c1ccc(SC(F)(F)F)cc1,Potency,[2],inactive
C/C(=C(\CCOC(=O)c1ccccc1)SS/C(CCOC(=O)c1ccccc1)=C(/C)N(C=O)Cc1cnc(C)nc1N)N(C=O)Cc1cnc(C)nc1N,Potency,[9],inactive
same,Potency,[4],inactive
O=C(O)c1ccc2nc(-c3cc(Cl)cc(Cl)c3)oc2c1,Potency,[1],inactive
same,Potency,[2],inactive
same,Potency,[4],inactive
same,Potency,[7],inactive
